# NR0B1 inh = DAX1 (NR0B1) inhibitors, primary screen, cell-based, HEK293, Gal4-DAX1, luciferase luminescence | AID 504766, 2011 | actives 0.99% (n = 340,000) | HEK293 Gal4-DAX1 luciferase reporter | inhibition, % at 6.75 µM;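 active = inhibition above the mean over all tested compounds plus 3 SD, cut at about 4.2% in these data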;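 also: 0% = DAX1-transfected cells with DMSO and 100% = empty-vector control cells with DMSO; inhibition shows as a rise in luminescence from relieved DAX1 repression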
# AHR activator = AHR activators, primary screen, cell-based, luminescence, luciferase reporter, human; Aryl hydrocarbon receptor (Homo sapiens), P35869; AHR-responsive luciferase reporter cells; activation, % at 5 µM; actives 2.5% (n = 320,000); AID 2796, 2010; in the data active = activation above about 47%;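 also: 0% = vehicle wells and 100% = reference agonist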
# Target sequence (P35869 whole entry, looked up): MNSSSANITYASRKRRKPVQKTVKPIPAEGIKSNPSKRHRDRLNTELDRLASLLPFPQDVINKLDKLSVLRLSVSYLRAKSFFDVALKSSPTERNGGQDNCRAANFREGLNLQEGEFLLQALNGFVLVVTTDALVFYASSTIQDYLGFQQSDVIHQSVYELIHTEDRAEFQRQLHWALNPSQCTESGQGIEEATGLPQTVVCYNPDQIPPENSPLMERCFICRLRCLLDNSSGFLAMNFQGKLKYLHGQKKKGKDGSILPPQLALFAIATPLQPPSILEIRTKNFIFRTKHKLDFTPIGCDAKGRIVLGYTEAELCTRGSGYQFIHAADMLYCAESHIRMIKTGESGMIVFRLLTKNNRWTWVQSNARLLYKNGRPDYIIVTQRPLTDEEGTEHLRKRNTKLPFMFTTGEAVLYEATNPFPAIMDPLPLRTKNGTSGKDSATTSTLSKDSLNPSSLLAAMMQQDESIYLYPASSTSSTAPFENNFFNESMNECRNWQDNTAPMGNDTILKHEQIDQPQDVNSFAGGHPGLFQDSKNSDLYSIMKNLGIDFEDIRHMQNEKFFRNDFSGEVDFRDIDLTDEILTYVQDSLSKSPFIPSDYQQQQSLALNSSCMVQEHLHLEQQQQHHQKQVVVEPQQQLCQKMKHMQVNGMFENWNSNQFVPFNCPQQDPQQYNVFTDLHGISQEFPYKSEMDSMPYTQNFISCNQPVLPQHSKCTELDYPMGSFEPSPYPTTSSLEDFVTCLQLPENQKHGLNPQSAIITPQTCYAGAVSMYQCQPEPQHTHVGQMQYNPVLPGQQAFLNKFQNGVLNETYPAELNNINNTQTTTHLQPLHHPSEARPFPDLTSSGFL
# HSP90 refold inh = HSP90 inhibitors, primary screen, cell lysate, luminescence | Rabbit reticulocyte lysate, luciferase refolding luminescence, 3 h | inhibition, % at 5.6 µM | Heat shock protein HSP 90 (rabbit reticulocyte lysate; luciferase refolding) | actives 0.91% (n = 290,000);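 active = inhibition above the screen-wide mean plus 3 SD, computed separately per campaign, cut at about 16% in these data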;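 also: 0% = DMSO wells and 100% = 60 µM geldanamycin wells; inhibitors lower the luminescence because luciferase stays unfolded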
# HSF1 activator = HSF-1 activators, primary screen, NIH3T3-HGL cells, MG132 stress, luminescence, single point; NIH3T3-HGL HSF-1 luciferase reporter, 8 h; 100% = twice DMSO control signal; activation, % at 9 µM; actives 1.7% (n = 300,000);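 active = mean replicate activation of at least 50% with a set share of replicates each reaching 50%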;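 also: 0% = median of the neutral control wells and 100% = twice that signal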
# FXN GAA850 act = FXN promoter activators, primary screen, cell-based, luciferase luminescence, HEK293 lucGAA850; activation, % at 6 µM; actives 0.56% (n = 360,000); AID 540364, 2011; HEK293 lucGAA850 FXN promoter luciferase reporter, 24 h; percent of 10 µM SAHA response;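 active = activation above the average of all compounds screened plus 3 SD, cutoff fixed separately per campaign, cut at about 7.5% in these data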;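 also: 0% = DMSO wells and 100% = 10 µM SAHA wells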
# HSF1 inh = HSF1 inhibitors in luciferase reporter cells, primary screen, cell-based, NIH3T3, luminescence; activity change, negative = inhibition, % at 7.5 µM (by protocol); NIH3T3-HGL HSE-luciferase, MG132-induced, luminescence 8 h; stronger effect = lower value; actives 0.77% (n = 300,000);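 active = more than half of replicate wells show activity change below -50%, luminescence cut by over half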;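 also: luciferase reports HSF-1 transcriptional activity via heat shock element; 0% = median of DMSO wells and -100% = zero luminescence signal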
# GAA30 FXN cntr = GAA30 FXN promoter activators, confirmation, counter-screen for GAA850 frataxin promoter activator project, cell-based, luminescence, HEK293, lucGAA30, triplicate | HEK293 lucGAA30 FXN promoter luciferase, 24 h; DMSO = 0%, 5 µM ipriflavone = 100% | actives 66% (n = 1,900) | shares compounds with FXN GAA850 act | activation, % at 6 µM | AID 588350, 2011;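 active = mean activation above the mean of solvent-only control wells plus 3 SD, cut at about 22% in these data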;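 also: counterscreen of GAA850 promoter hits where activity marks nonselective or luminescence artifacts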
# GAA850 confirm = FXN GAA850 promoter activators in reporter cells, confirmation, cell-based, luminescence, HEK293 lucGAA850, triplicate. shares compounds with FXN GAA850 act. actives 86% (n = 1,900). activation, % at 6 µM. HEK293 lucGAA850 FXN promoter luciferase reporter, 24 h; 100% = activation by SAHA;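 active = mean activation above a set limit taken from the primary screen, cut at about 8% in these data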;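 also: 0% = DMSO wells and 100% = 10 µM SAHA wells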
# Numbers without * were called inactive; ? = inconclusive; . = no result given; ! = repeats disagree. Shown are actives, neighbours in structure and some others; about 5.9% of the full set was active somewhere.
SMILES,NR0B1 inh,AHR activator,HSP90 refold inh,HSF1 activator,FXN GAA850 act,HSF1 inh,GAA30 FXN cntr,GAA850 confirm
CCn1cc(Br)c(C(=O)Nc2ccc(OC)cc2)n1,0,24,0,23,1,4,.,.
Nc1c(C(=O)O)sc2nc3c(cc12)CCCC3,.,4,-3,-5,-1,0,.,.
O=C(NCc1ccccc1)C1CCCN(S(=O)(=O)c2ccc(F)cc2)C1 (stereo not given),0,3,-2,9,-1,3,.,.
Cc1cc(C)c2c(NC(=S)NC(=O)c3ccccc3)n[nH]c2n1,3,3,-2,.,3,.,.,.
Fc1ccc(Nc2ccnc(Nc3ccc(F)cc3)n2)cc1,0,26,-2,72*,8.4*,32,107*,34*
CCOC(=O)/C(C#N)=C/Nc1ccccc1OC,2,5,-3,28,8.0*,18,92*,29*
Cc1cnc(NC(=O)Nc2ccc(Cl)cc2)s1,4,12,0,274*,8.2*,343,74*,46*
Nn1nnc2ccccc21,2,-2,.,34,20*,7,46*,16*
Cc1cc2c(cc1C)N(CC(=O)N1CCCC1)C(=O)CC(c1ccccc1)=N2,2,4,5,29,7.8*,20,78*,22*
COc1ccccc1CNC(=O)C1(C)CCN1C(=O)C1(c2ccccc2)CC1 (stereo not given),.,.,.,.,0,.,.,.
COc1ccc2oc(C(=O)OCC(=O)N3CCN(C(C)=O)CC3)c(C)c2c1,-1,3,.,-7,1,-5,.,.
COc1ccc(CNC(=O)c2cccc3c(-c4cnn(C)c4)coc23)cc1OC,.,.,.,.,-3,.,.,.
COc1ccc2c(c1)CCc1c(C(=O)NCc3cccnc3)noc1-2,2,7,0,10,0,4,.,.
O=C(CCS(=O)(=O)c1ccccc1)N(CCCN1CCOCC1)c1nc2ccc(F)cc2s1,0,6,.,147*,15*,138,105*,66*
COc1ccc(/C=N/Nc2cc(C)nc3ccc(OC)cc23)c(OC)c1,-1,43,0,16,-6,-6,.,.
CC(C)(C)NC(=S)N1CCC2CC1c1c(Cl)cccc12 (stereo not given),2,.,.,.,-1,.,.,.
O=[N+]([O-])c1ccc(Sc2ccncn2)c([N+](=O)[O-])c1,-3,.,.,.,71*,.,-20,97*
COc1cc2c(cc1OC)-c1nnc(-c3cccs3)n1C(C)(C)C2,2,11,1,-3,13*,-2,8,8.2*
Cc1csc(NC(=O)CSc2ccccc2F)n1,1,9,-2,13,12*,13,78*,25*
Cc1ccc(-c2csc(NC(=O)c3c(C)noc3C)n2)cc1C,-1,0,.,.,2,.,.,.
O=C(O)c1cc(-c2ccc(Cl)cc2)n(-c2ccc(Cl)cc2)n1,-1,5,1,8,1,-2,.,.
COc1cc(CNc2nc(C)c([N+](=O)[O-])c(C)c2C#N)cc(OC)c1,0,8,-1,31,-1,19,.,.
C=C(C)C(=O)Oc1ccc(N=Nc2ccc(C)cc2)ccc1=O,.,.,.,.,11*,.,59*,40*
CCCOC(=O)c1c(N)sc(C(=O)OCC)c1C,0,0,-1,-13,14*,2,64*,25*
CCOC(=O)C1CCN(C(=O)Cn2c(=O)oc3cc(S(=O)(=O)N4CCCC4)ccc32)CC1,1,-1,-4,5,-1,1,.,.
SMILES,NR0B1 inh,AHR activator,HSP90 refold inh,HSF1 activator,FXN GAA850 act,HSF1 inh,GAA30 FXN cntr,GAA850 confirm
CC1(C)CC(=O)C=C(c2cccc3c2oc2ccccc23)C1,1,3,.,11,9.6*,8,61*,26*
COc1ccc(NC(=S)N2CCC(C(=O)c3ccc(C)cc3)CC2)c(OC)c1,0,0,1,1,0,-3,.,.
Cc1cc(NC(=O)CSc2nc(-c3cccs3)cc(C(F)(F)F)n2)no1,-3,0,3,-7,0,0,.,.
Oc1ccc(C=NNC(=S)Nc2ccccc2)nc1,-3,.,.,.,-2,.,.,.
O=C(O)[C@H](Cc1ccccc1)NC(=O)N1CCN(c2ccc(F)cc2)CC1,1,0,-1,-8,0,1,.,.
COc1ccc(NC(=S)NCCCN2CCOCC2)cc1,3,-1,2,10,0,4,.,.
O=C(Nc1ccc(Cl)cn1)c1ccc2c(Cl)c3c(nc2c1)CCC3,3,1,-3,-62,4,?,.,.
CCOC(=O)c1ccc(N2Cc3ccccc3C2=NC(=O)c2cccs2)cc1,0,.,-4,.,9.3*,.,53*,23*
COC(=O)c1c(-c2ccc(F)cc2)csc1NC(=O)c1ccco1,3,-1,-2,31,9.6*,13,91*,38*
COc1cc(/C=C/c2nc3ccccc3s2)cc(OC)c1O,1,38,5,32,2,0,.,.
CCOc1ccc(C(=O)Nc2ccc(NC(=O)c3ccco3)c(Cl)c2)cc1Br,-1,5,3,6,12*,-9,9,8.4*
CC[C@@]1(C(=O)OC)N[C@H](CN(C)C(=O)C2CCCCC2)[C@@H]2C(=O)N(Cc3ccccc3)C(=O)[C@@H]21,0,-1,.,.,5,.,.,.
CC(=O)c1cccc(NC(=S)N2CCN(S(=O)(=O)c3ccc(F)cc3)CC2)c1,1,2,-3,-1,-3,7,.,.
CC[C@]12c3[nH]c4ccc(OC)cc4c3CCN1C(=O)C(CC(=O)NCC13CC4CC(CC(C4)C1)C3)C[C@@H]2C(=O)N1CCN(C(=O)C2CC2)CC1 (stereo not given in full),0,.,.,.,15*,.,23*,15*
COc1cccc(NC(=O)c2nc(S(C)(=O)=O)ncc2Cl)c1,0,6,-3,43,50*,21,69*,27*
O=C(Nc1cccc(NC(=O)c2cccnc2)c1)c1cccnc1,0,41,2,2,2,-7,.,.
CCc1ccccc1Nc1nc(N)nc(COC(=O)c2cccn2C)n1,0,8,3,14,-6,6,.,.

# Assay outcomes as filed in PubChem BioAssay.
